Results from PubChem BioAssay AID1159580 (chemical genetic matrix, 2015).
In all, about 5,500 compounds went through this assay and about 2,000 (36%) were called active. About 18% were inconclusive and are not listed. Rule as the data show it: active = normalized growth mostly below about 0.91 (no sharp cut-off); inconclusive = no clear call, values can overlap the other calls; inactive = mostly above about 0.92. Some of the results follow.

Assay: chemical genetic growth profiling, strain panel (AID 1159580);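 also: tested at 20 µM; growth read once vehicle control cultures reached saturation at 30 °C; 1 = growth at the plate median or of vehicle wells; lower values mean less growth of the strain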
Conditions: growth OD

Measured: normalized growth

CCN(CC)CCOC(=O)C(c1ccccc1)c1ccccc1
inactive: S. cerevisiae deletion strains, locus YKL068W, hits give low values 0.986 | S. cerevisiae deletion strains, locus YKL085W, strain MDH1 (second series), hits give low values 0.994 | S. cerevisiae deletion strains, locus YKL085W, strain MDH1, hits give low values 0.994 | S. cerevisiae deletion strains, locus YKL160W, strain elf1, hits give low values 0.985 | S. cerevisiae deletion strains, locus YKL190W, strain CNB1, hits give low values 0.989 | S. cerevisiae deletion strains, locus YKR001C, strain vps1, hits give low values 1 | S. cerevisiae deletion strains, locus YKR026C, strain gcn3, hits give low values 0.963 | S. cerevisiae deletion strains, locus YKR091W, strain srl3, hits give low values 0.98 | S. cerevisiae deletion strains, locus YLL001W, strain dnm1, hits give low values 0.952 | S. cerevisiae deletion strains, locus YLL026W, hits give low values 0.971 | S. cerevisiae deletion strains, locus YLL041C, strain sdh2, hits give low values 0.974 | S. cerevisiae deletion strains, locus YLR027C, strain aat2, hits give low values 0.985 | S. cerevisiae deletion strains, locus YLR039C, strain RIC1, hits give low values 1 | S. cerevisiae deletion strains, locus YLR058C, strain SHM2, hits give low values 0.999 | S. cerevisiae deletion strains, locus YLR102C, strain apc9, hits give low values 0.988 | S. cerevisiae deletion strains, locus YLR113W, strain HOG1, hits give low values 0.965 | S. cerevisiae deletion strains, locus YLR221C, strain rsa3, hits give low values 1 | S. cerevisiae deletion strains, locus YLR258W, strain gsy2, hits give low values 0.963 | S. cerevisiae deletion strains, locus YLR262C, strain YPT6 (second series), hits give low values 0.966 | S. cerevisiae deletion strains, locus YLR262C, strain YPT6, hits give low values 1 | S. cerevisiae deletion strains, locus YLR268W, strain sec22, hits give low values 0.984 | S. cerevisiae deletion strains, locus YLR320W, strain mms22, hits give low values 1.01 | S. cerevisiae deletion strains, locus YLR330W, strain CHS5, hits give low values 0.991 | S. cerevisiae deletion strains, locus YLR342W, strain FKS1 (second series), hits give low values 0.988 | S. cerevisiae deletion strains, locus YLR342W, strain FKS1, hits give low values 0.968 | S. cerevisiae deletion strains, locus YLR357W, strain rsc2, hits give low values 0.982 | S. cerevisiae deletion strains, locus YLR370C, strain arc18, hits give low values 0.945 | S. cerevisiae deletion strains, locus YLR371W, strain rom2, hits give low values 1 | S. cerevisiae deletion strains, locus YLR384C, strain iki3, hits give low values 0.97 | S. cerevisiae deletion strains, locus YLR418C, strain cdc73, hits give low values 0.961 | S. cerevisiae deletion strains, locus YML016C, strain PPZ1, hits give low values 0.998 | S. cerevisiae deletion strains, locus YML032C, strain rad52, hits give low values 1 | S. cerevisiae deletion strains, locus YML120C, strain ndi1, hits give low values 0.961 | S. cerevisiae deletion strains, locus YML124C, strain tub3, hits give low values 0.992 | S. cerevisiae deletion strains, locus YMR058W, strain fet3, hits give low values 0.97 | S. cerevisiae deletion strains, locus YMR078C, strain ctf18, hits give low values 0.983 | S. cerevisiae deletion strains, locus YMR125W, strain sto1, hits give low values 0.949 | S. cerevisiae deletion strains, locus YMR129W, hits give low values 0.975 | S. cerevisiae deletion strains, locus YMR205C, strain PFK2, hits give low values 0.971 | S. cerevisiae deletion strains, locus YMR223W, strain ubp8, hits give low values 0.98 | S. cerevisiae deletion strains, locus YMR231W, strain pep5, hits give low values 0.977 | S. cerevisiae deletion strains, locus YMR263W, strain SAP30, hits give low values 0.991 | S. cerevisiae deletion strains, locus YMR307W, strain GAS1, hits give low values 1.02 | S. cerevisiae deletion strains, locus YNL067W, strain RPL9B, hits give low values 1.01 | S. cerevisiae deletion strains, locus YNL071W, strain lat1, hits give low values 0.973 | S. cerevisiae deletion strains, locus YNL128W, strain TEP1, hits give low values 0.968 | S. cerevisiae deletion strains, locus YNL183C, strain NPR1, hits give low values 0.94 | S. cerevisiae deletion strains, locus YNL209W, strain ssb2, hits give low values 0.969 | S. cerevisiae deletion strains, locus YNL233W, strain BNI4, hits give low values 1.03 | S. cerevisiae deletion strains, locus YNL248C, strain rpa49, hits give low values 0.976 | S. cerevisiae deletion strains, locus YNL250W, strain rad50, hits give low values 0.99 | S. cerevisiae deletion strains, locus YNL271C, strain bni1, hits give low values 0.984 | S. cerevisiae deletion strains, locus YNL298W, strain CLA4, hits give low values 0.982 | S. cerevisiae deletion strains, locus YNL307C, strain MCK1, hits give low values 0.998 | S. cerevisiae deletion strains, locus YNL322C, strain KRE1 (second series), hits give low values 0.96 | S. cerevisiae deletion strains, locus YNL322C, strain KRE1, hits give low values 0.987 | S. cerevisiae deletion strains, locus YNR049C, strain mso1, hits give low values 0.96 | S. cerevisiae deletion strains, locus YNR052C, strain pop2, hits give low values 0.98 | S. cerevisiae deletion strains, locus YOL006C, strain TOP1, hits give low values 1.04 | S. cerevisiae deletion strains, locus YOL012C, strain htz1 0.836 | S. cerevisiae deletion strains, locus YOL147C, strain pex11, hits give low values 0.994 | S. cerevisiae deletion strains, locus YOR001W, strain rrp6, hits give low values 0.979 | S. cerevisiae deletion strains, locus YOR061W, strain CKA2, hits give low values 0.999 | S. cerevisiae deletion strains, locus YOR069W, strain VPS5, hits give low values 0.989 | S. cerevisiae deletion strains, locus YOR070C, strain gyp1, hits give low values 0.974 | S. cerevisiae deletion strains, locus YOR080W, strain dia2, hits give low values 0.957 | S. cerevisiae deletion strains, locus YOR083W, strain WHI5, hits give low values 0.977 | S. cerevisiae deletion strains, locus YOR106W, strain vam3, hits give low values 0.967 | S. cerevisiae deletion strains, locus YOR136W, strain idh2, hits give low values 0.993 | S. cerevisiae deletion strains, locus YOR144C, strain elg1, hits give low values 1 | S. cerevisiae deletion strains, locus YOR184W, strain ser1, hits give low values 0.982 | S. cerevisiae deletion strains, locus YOR231W, strain MKK1, hits give low values 0.989 | S. cerevisiae deletion strains, locus YOR265W, strain rbl2, hits give low values 0.968 | S. cerevisiae deletion strains, locus YOR270C, strain vph1, hits give low values 0.941 | S. cerevisiae deletion strains, locus YOR290C, strain snf2, hits give low values 0.975 | S. cerevisiae deletion strains, locus YOR316C, strain cot1, hits give low values 0.986 | S. cerevisiae deletion strains, locus YPL051W, strain arl3, hits give low values 0.978 | S. cerevisiae deletion strains, locus YPL055C, strain LGE1, hits give low values 1.02 | S. cerevisiae deletion strains, locus YPL078C, strain atp4, hits give low values 0.965 | S. cerevisiae deletion strains, locus YPL106C, strain sse1, hits give low values 0.931 | S. cerevisiae deletion strains, locus YPL240C, strain hsp82, hits give low values 0.958 | S. cerevisiae deletion strains, locus YPL241C, strain CIN2, hits give low values 0.991 | S. cerevisiae deletion strains, locus YPL256C, strain CLN2, hits give low values 0.971 | S. cerevisiae deletion strains, locus YPR119W, strain clb2, hits give low values 1 | S. cerevisiae deletion strains, locus YPR141C, strain kar3, hits give low values 0.989 | S. cerevisiae deletion strains, locus YPR163C, strain tif3, hits give low values 0.996 | S. cerevisiae deletion strains, locus YPR167C, strain met16, hits give low values 0.987 | S. cerevisiae deletion strains, strain wtn01, hits give low values 0.969 | S. cerevisiae strains, strain wild type, hits give low values 0.992
